From PubChem
An excerpt weighted towards active compounds, which were near 2% of everything screened.
ADAM17 inh = inhibitors of human ADAM17 | P78536 | recombinant ADAM17, EDANS/DABCYL FRET peptide cleavage | inhibition, % at 6.95 µM | actives 0.83% (n = 370,000);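 active = inhibition above the mean of compounds lying between control limits plus 3 SD, set per campaign, cut at about 8.5% in these data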
ADAM10 inh = inhibits human ADAM10; actives 0.62% (n = 370,000); AID 720582; inhibition, % at 7 µM; recombinant ADAM10, EDANS/DABCYL FRET peptide cleavage, 3 h;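 active = inhibition above a per-campaign cutoff equal to the mean of compounds falling between control-based bounds plus 3 SD, cut at about 20% in these data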
GC-B act = GC-B (human) receptor activation; P20594; HEK293-GC-B cells, CNP EC30, cGMP TR-FRET; 0% at EC30 CNP, 100% saturating CNP; activation, % at 10 µM; actives 0.11% (n = 370,000); AID 1920062;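 active = activation at 10 µM reaching about 35% in either raw or pattern-adjusted values, limit read from the data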
FAS TE block = inhibitors of human fatty acid synthase thioesterase domain. P49327. recombinant FAS-TE, OMFH fluorogenic substrate, fluorescence endpoint. inhibition, % at 15 µM. actives 0.67% (n = 360,000);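 active = compounds whose normalised, plate-corrected inhibition of enzyme fluorescence in the single-dose primary screen is 50% or more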
NPR1 activator = GC-A (human) enzyme activation | HEK293 GC-A cells, cGMP TR-FRET, EC30 ANP; 0% at EC30 ANP, 100% saturating ANP | P16066 | AID 1671463 | activation, % at 10 µM | actives 0.14% (n = 370,000); in the data active = activation above about 40%
FAS-TE inh conf = confirmation of human fatty acid synthase thioesterase inhibitors. actives 45% (n = 2,300). recombinant FAS-TE, OMFH fluorogenic substrate, fluorescence. shares compounds with FAS TE block. inhibition, % at 15 µM;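 active = compounds inhibiting the enzyme by at least 50% at 15 µM in any one of the replicates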
Large screens that a line does not name were inactive (follow-up assays come after a bar, where shown).

O=S1(=O)CC(N2CCC(c3ccccc3)CC2)CN1Cc1cn(Cc2ccc(C(F)(F)F)cc2)nn1 (centres undefined)	none (no result: FAS TE block)
O=[N+]([O-])c1cc(-c2nnc(Nc3ccccc3)c3ccccc23)ccc1N1CCOCC1	FAS TE block 63 | FAS-TE inh conf inactive
CC1C(=O)N(Cc2cn(CCC3OCCO3)nn2)CCS(=O)(=O)N1Cc1ccc(-c2ccncc2)cc1 (centres undefined)	none
COC(=O)[C@]12C[C@H](CC(=O)NCCCN3CCCC3=O)C(=O)N(CCC3=CCCCC3)C1=C[C@H](C1CCCC1)O[C@@H]2C	none (no result: FAS TE block)
CN(C)S(=O)(=O)c1cccc(C(=O)N/N=C\c2ccccc2[N+](=O)[O-])c1	none (no result: FAS TE block)
CCOc1cccc2cc(C(=O)NCCC3=CCCCC3)c(=O)oc12	FAS TE block 87 | FAS-TE inh conf 74
C=CCn1cc(C(=O)NCc2ccco2)c(=O)c2cc(S(=O)(=O)N3CCCCCC3)ccc21	FAS TE block 61 | FAS-TE inh conf 70
COc1ccc([C@@H]2[C@@H]3C(=O)N(C(C)(C)C)C(=O)[C@@H]3[C@]3(Cc4ccc(Cl)cc4)C(=O)N(c4ccc(Br)cc4)C(=O)N23)cc1	FAS TE block 88 | FAS-TE inh conf 55
COc1cccc(NC(=O)c2cc([N+](=O)[O-])ccc2NC(=O)CNCC2CCCO2)c1 (centres undefined)	FAS TE block 52 | FAS-TE inh conf 57
COC(=O)c1cc(C2(c3c[nH]c4ccccc34)CCN(C(=O)OC(C)(C)C)CC2)n2ccccc12	none (no result: FAS TE block)
O=C(NCc1ccccc1)[C@@H]1CCCN1C(=O)[C@H]1CCCN1C(=O)c1cccc2ccccc12	none (no result: FAS TE block)
O=C(Cn1nc(-c2ccccc2F)ccc1=O)Nc1ccc(S(=O)(=O)N2CCCCCC2)cc1	none
FC(F)(F)Oc1ccc(Cn2ccc3ccc(-c4ccc5ccn(Cc6ccccc6)c5c4)cc32)cc1	none (no result: FAS TE block)
O=C(NNS(=O)(=O)c1ccc([N+](=O)[O-])cc1)c1ccc2ccccc2c1O	FAS TE block 63 | FAS-TE inh conf 77
COc1ccccc1/C=C(\NC(=O)c1ccc(OC)c(OC)c1)C(=O)Nc1cccc([N+](=O)[O-])c1	FAS TE block 88 | FAS-TE inh conf 44
CC(C)Cn1c2c(c(O)c(C(=O)Nn3c(Cc4ccccc4)nc4ccccc4c3=O)c1=O)CCCC2	FAS TE block 54 | FAS-TE inh conf inactive
COc1ccc(/C=C/S(=O)(=O)NCc2ccccc2)c(CNC(=O)OC(C)(C)C)c1	none (no result: FAS TE block)
CCOC(=O)CSC1=C(C#N)C(c2ccccc2F)C(C(C)=O)=C(C)N1 (centres undefined)	none
Cc1ccc(C)c(NC(=O)C(=O)NCCc2c[nH]c3ccccc23)c1	none
CCn1cc(C(=O)NCc2ccco2)c(=O)c2cc(S(=O)(=O)N3CC(C)CC(C)C3)ccc21 (centres undefined)	FAS TE block 78 | FAS-TE inh conf 87
CC(NCc1ccco1)C(=O)N1CCN(c2cccc(C(F)(F)F)c2)CC1 (centres undefined)	none (no result: FAS TE block)
Cc1cccc(NS(=O)(=O)c2ccc3[nH]c(=O)[nH]c3c2)c1C	none
CN(C)CCNc1nc2sc3c(c2c(=O)n1CCc1ccccc1)CCCCC3	FAS TE block 60 | FAS-TE inh conf 56
O[C@H](COc1ccc(C(F)(F)F)cc1)CN1CCC(C(O)(c2ccccc2)c2ccccc2)CC1	none (no result: FAS TE block)
Cc1ccc(Nc2nnc(-c3ccc(N4CCOCC4)c([N+](=O)[O-])c3)c3ccccc23)cc1	FAS TE block 64 | FAS-TE inh conf inactive
NC(=O)C1CCN(C(=O)C2CCC(=O)N(Cc3ccc(Cl)cc3)C2)CC1 (centres undefined)	none
COc1cc(/C=N/Nc2nc(Nc3ccccc3)nc(-n3nc(C)cc3C)n2)cc(OC)c1OC	none
COc1cccc(C(=O)N[C@H](C(=O)N2CCC[C@H]2C(=O)NCCc2ccccc2Cl)c2ccccc2)c1	none (no result: FAS TE block)
Cc1ccc(NS(=O)(=O)c2cccc(C(=O)N/N=C/c3c(C)nn(-c4ccccc4)c3N3CCCC3)c2)c(C)c1	FAS TE block 51 | FAS-TE inh conf inactive
COc1ccc(CN(CCN2CCOCC2)C(=O)c2cc(Cl)ccc2F)cc1OC	none (no result: FAS TE block)
